Rows were chosen to be rich in hits. Some 4.8% of all compounds tested hit in one or more screens of this group.
hcDAF-12 act = activates DAF-12 receptor from parasite H. contortus | HEK293 hcDAF-12 lit1-tk-luc reporter, luminescence; 0% DMSO, 100% Δ7-dafachronic acid | activation, % at 6.8 µM | hit rate 1.4% among 370,000;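 active means activation above the mean of all tested compounds plus 3 SD, cut at about 5.5% in these data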;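 further: 100% = response to 3 µM Δ7-dafachronic acid high control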
DAX1 inh-1 = DAX1 (NR0B1) inhibition, primary screen; HEK293T StAR-luciferase reporter, SF-1/DAX-1 repression relief; inhibition, % at 6.8 µM; hit rate 1.1% among 370,000; AID 652010;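 active means inhibition above the mean over all tested compounds plus 3 SD, cut at about 3.6% in these data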;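 further: 0% = DAX-1 cells with DMSO and 100% = cells lacking DAX-1 with DMSO; higher inhibition means more luminescence from relief of DAX-1 repression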
ssDAF12 agonist = S. stercoralis DAF-12 activation, primary screen. HEK293 ssDAF-12/GRIP1 lit1-tk-luc reporter, luminescence; % of 3 µM dafachronic acid response. hit rate 1% among 370,000. activation, % at 6.8 µM;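 active means activation above the mean over all tested compounds plus 3 SD, cut at about 0.9% in these data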;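 further: 0% = DMSO-only wells and 100% = 3 µM delta7-dafachronic acid wells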
DAX1 inh-2 = inhibitors of human orphan nuclear receptor DAX1 (NR0B1). P51843. HEK293 Gal4-DAX1 luciferase reporter, luminescence. inhibition, % at 6.75 µM. hit rate 0.99% among 340,000. AID 504766;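 active means inhibition above the mean over all tested compounds plus 3 SD, cut at about 4.2% in these data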;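 further: 0% = DAX1-transfected cells with DMSO and 100% = empty-vector control cells with DMSO; inhibition shows as a rise in luminescence from relieved DAX1 repression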
hgDAF12 agonist = agonists of H. glycines DAF-12 nuclear receptor | HEK293 GAL4-hgDAF12 UAS-luciferase reporter, agonist luminescence; normalized to butyrate control | activation, % at 6.8 µM | hit rate 1.8% among 370,000 | AID 687014;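 active means activation above a cutoff set at the mean of all screened compounds plus 3 SD, cut at about 10% in these data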;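 further: 0% = DMSO wells and 100% = sodium butyrate wells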
SMARCA2 activ = activators of SMARCA2 function | MG213 cells, MMTV-luciferase reporter, dexamethasone, overnight | activation, % at 9.1 µM | hit rate 1% among 370,000 | AID 652017; in the data active means activation above about 7.8%;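 further: 0% = vehicle wells and 100% = reference activator wells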
DAX1 conf = NR0B1 (human) inhibition, confirmation; shares compounds with DAX1 inh-1; HEK293T StAR-promoter luciferase reporter, SF-1/DAX-1 repression; inhibition, % at 6.8 µM; hit rate 87% among 2,400; AID 652134;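 active means inhibition above the average of every tested compound plus 3 SD, cut at about 3.8% in these data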;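 further: 0% = DAX-1 cells with DMSO and 100% = no DAX-1 control cells with DMSO; active compounds raise luminescence by relieving repression of the StAR reporter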
SF1 mutant ctr = counter-screen for DAX1 inhibitors: nonselective inhibitors with SF-1 AF2 mutant; shares compounds with DAX1 inh-1; HEK293 StAR-luciferase, luminescence; inhibition, % at 6.8 µM; hit rate 78% among 2,400; AID 652136;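 active means inhibition above the mean of all tested compounds plus 3 SD, cut at about 3% in these data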;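 further: 0% = DAX-1 transfected cells with DMSO and 100% = cells without DAX-1 with DMSO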
LXR ag = counter-screen for hcDAF-12 agonists: agonists of human LXR-beta. activation, % at 6.8 µM. shares compounds with hcDAF-12 act. HEK293 Gal4-LXR tk-luc reporter, luminescence, 24 h; normalized: DMSO 0%, positive control 100%. 3,400 tested, under 10 active. AID 743027;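 active means mean percent activation of the reporter above a cutoff set as the average over tested compounds plus their standard deviation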
Target sequence (P55055 whole entry, looked up, the tested form may be a part): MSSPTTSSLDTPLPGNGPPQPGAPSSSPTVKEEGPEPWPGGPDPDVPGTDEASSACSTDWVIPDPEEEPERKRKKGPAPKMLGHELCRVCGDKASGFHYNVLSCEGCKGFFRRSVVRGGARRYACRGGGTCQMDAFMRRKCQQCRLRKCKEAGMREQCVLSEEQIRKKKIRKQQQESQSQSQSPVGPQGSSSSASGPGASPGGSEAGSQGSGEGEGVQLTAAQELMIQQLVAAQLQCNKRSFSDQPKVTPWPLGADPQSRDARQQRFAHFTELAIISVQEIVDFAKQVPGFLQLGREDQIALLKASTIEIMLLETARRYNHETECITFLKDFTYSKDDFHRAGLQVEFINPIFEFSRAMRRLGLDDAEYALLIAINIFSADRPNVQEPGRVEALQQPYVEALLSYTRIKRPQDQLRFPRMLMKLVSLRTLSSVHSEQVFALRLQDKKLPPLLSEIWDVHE
hcDAF12 conf = confirmation of H. contortus DAF-12 agonists. HEK293 hcDAF-12 lit1-tk-luc reporter, luminescence; % of Δ7-dafachronic acid response. hit rate 61% among 3,400. shares compounds with hcDAF-12 act. activation, % at 6.8 µM. AID 743032;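 active means mean activation across triplicate tests above the threshold derived from the earlier primary screen, cut at about 5.5% in these data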;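 further: 0% = DMSO only wells and 100% = 3 µM Δ7-dafachronic acid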
hgDAF12 conf = hgDAF-12 agonism, confirmation assay | HEK293 GAL4-hgDAF12 luciferase reporter, agonist mode; percent of butyrate response | shares compounds with hgDAF12 agonist | activation, % at 6.8 µM | AID 743050 | hit rate 80% among 3,300;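 active means mean activation over triplicate wells above the hit cutoff derived from the earlier primary screen, cut at about 11% in these data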;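 further: 0% = DMSO low control and 100% = 2 mM sodium butyrate high control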
LXR ag 2 = counter-screen for DAF-12 agonists: agonists of human LXR-beta. shares compounds with hgDAF12 agonist. HEK293 Gal4-LXR luciferase reporter, 24 h. activation, % at 6.8 µM. 3,300 tested, under 10 active. AID 743051;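 active means mean activation of the triplicate above a set limit carried over from the primary screen, none filed active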
The depositor's hits bear a star; x = no result given.

SMILES	hcDAF-12 act	DAX1 inh-1	ssDAF12 agonist	DAX1 inh-2	hgDAF12 agonist	SMARCA2 activ	DAX1 conf	SF1 mutant ctr	hgDAF12 conf	LXR ag 2	others
CC(=O)c1cccc(NC(=S)NC(=O)c2ccc(Cl)cc2)c1	1	1	-1	2	9	8	x	x	x	x
O=S1(=O)N[C@@H](CC2CCCCC2)COc2cc(Br)ccc21	-2	-1	0	-1	1	-1	x	x	x	x
COc1ccc(CC(=O)O/N=C(\N)c2ccccn2)cc1OC	0	1	0	1	1	7	x	x	x	x
NC(=O)COC(=O)c1ccccc1Oc1ccccc1	-1	-1	-1	3	-2	0	x	x	x	x
CCOc1ccc(NC(=O)CN2CCN(CC(=O)Nc3ccc4c(c3)OCO4)CC2)cc1	0	0	-1	0	1	2	x	x	x	x
Nc1nnc2cc(F)ccc2n1	0	-1	-1	2	0	1	x	x	x	x
O=C(c1cc2c(ccc3ccccc32)o1)N1CCCCC1	6.8*	15*	1.2*	1	18*	7	15*	8.7*	14*	1	LXR ag=1;hcDAF12 conf=4
O=C(Nc1nc2c(s1)CCCC2)c1ccc2ncsc2c1	6.2*	8.0*	1.0*	0	16*	1	10*	3.2*	12*	1
O=[N+]([O-])c1ccccc1OCc1nc(-c2cccs2)no1	4	8.5*	0	2	14*	2	11*	6.2*	14*	1
CC(C)(C)c1ccc(C(=O)Nc2ccc(NC(=O)c3ccco3)cc2)cc1	-2	-1	-2	0	-2	-1	x	x	x	x
Cc1c(Cl)ccc2sc(NC(=O)c3ccco3)nc12	10*	6.0*	1.2*	3	21*	1	12*	8.7*	21*	1	LXR ag=2;hcDAF12 conf=9.9*
Cc1cc(-c2ccncc2)n2ncc(-c3ccccc3)c2n1	11*	13*	2.5*	x	19*	6	19*	9.5*	23*	1	LXR ag=2;hcDAF12 conf=11*
O=C(Nc1nc2cc3c(cc2s1)OCO3)C1CCCCC1	9.8*	12*	0	1	14*	2	15*	7.7*	16*	1	LXR ag=1;hcDAF12 conf=5
COc1ccccc1-n1cc(-c2ccccc2)[nH]c1=S	3	1	0	0	0	-2	x	x	x	x
COc1ccc(/C=C/C(=O)O/N=C(\N)c2ccccn2)cc1OC	7.2*	6.2*	0	1	29*	8	5.4*	3.0*	11*	1	LXR ag=1;hcDAF12 conf=4
